This is an account of results in ChEMBL document CHEMBL1157539, “Thousands of chemical starting points for antimalarial lead identification” (Nature, 2010).

Assay type in all cases: functional
Experiment [1] has as its system Plasmodium falciparum. Nature of the experiment: GSK_TCMDC: Inhibition of Plasmodium falciparum 3D7 in whole red blood cells, using parasite LDH activity as an index of growth. Test compounds present at 2uM.
The subject of experiment [2] is Plasmodium falciparum. Put plainly: GSK_TCMDC: Inhibition of Plasmodium falciparum Dd2 in whole red blood cells, using parasite LDH activity as an index of growth. Test compounds present at 2uM.
Another experiment has as its system HepG2. Nature of the experiment: GSK_TCMDC: Percent inhibition of human HepG2 cell line. Test compounds present at 10uM.

By Inhibition is commonly meant how much of the control response was suppressed. Lower therefore signals a weak effect.

Turning to `O=C(Nc1cc(Cl)cc(Cl)c1)c1cc(Cl)c(=O)n(Cc2cccc(Cl)c2)c1`, the Inhibition in the experiment with Plasmodium falciparum [1] is 100%; in the experiment with Plasmodium falciparum [2], 62%; with HepG2 it was 8%.
For `C=CCN1CCC(N(Cc2cccc(Oc3ccccc3)c2)C(=O)C(c2ccccc2)c2ccccc2)CC1`, the values for the Inhibition with Plasmodium falciparum [1], in the experiment on Plasmodium falciparum [2] and with HepG2 were 87%, 79% and 7%, respectively.
For `CCCN(CCC)C(C)CCC(C)Nc1c2ccc(Cl)cc2nc2ccc(OC)cc12.Cl` (centres undefined) the same measures were 100%, 99% and 41%.
The like results for `CCN1CCN(c2cc(C)c3cc(NC(=O)c4cccc(OC)c4)ccc3n2)CC1` were, in that order, 99%, 15% and 5%.
For `CO/C(=C\C=C\c1cc2cc(Cl)c(Cl)cc2[nH]1)C(=O)NCCCN1CCN(c2cccc(OC)c2)CC1` the same measures were 100%, 93% and 61%.
As for `O=C(CSc1nccn1C1CCCCC1)Nc1cc(C(F)(F)F)ccc1Cl`, the Inhibition stood at 96% with Plasmodium falciparum [1], 95% in the experiment on Plasmodium falciparum [2] and 2% in the experiment on HepG2.
As to `CSc1ccc2nccc(Nc3ccc(Oc4ccccc4)cc3)c2c1.Cl`, the figures for the Inhibition in the experiment on Plasmodium falciparum [1], in the experiment on Plasmodium falciparum [2] and with HepG2 were 94%, 68% and 30%, respectively.
The like results for `CCN(CC)CCN(Cc1ccc(-c2ccc(C(F)(F)F)cc2)cc1)C(=O)Cn1c(CCc2cccc(F)c2F)nc(=O)c2cccnc21.O=C(O)C(O)C(O)C(=O)O` were, in that order, 100%, 89% and 75%.
For `COc1ccc(O)c(Cc2cnc3nc(N)nc(N)c3c2C)c1.O=C(O)C(F)(F)F` the same measures were 94%, 74% and 56%.
For `Cc1cc(NC(=O)c2ccco2)ccc1OC1CCN(Cc2ccc(F)cc2)CC1.O=C(O)C(F)(F)F` the same measures were 96%, 93% and 4%.
With `COc1ccc(C(=O)O)cc1OCc1ccccc1`, the Inhibition in the experiment on Plasmodium falciparum [1] was 99%; in the experiment on Plasmodium falciparum [2] it was 0%; in the experiment on HepG2, 0%.
As for `Cl.O=S(=O)(c1ccc(OCc2ccc(Cl)cc2)cc1)c1cc2c(cc1O)CCN(C1CCC1)CC2`, the figures for the Inhibition in the experiment with Plasmodium falciparum [1], in the experiment with Plasmodium falciparum [2] and in the experiment on HepG2 were 99%, 63% and 11%, respectively.
For `COc1ccc(Cl)c(CC2c3cc(O)c(Cl)cc3CCN2C)c1.Cl` (centres undefined) the same measures were 98%, 72% and 9%.
